{"source": "PubChem BioAssay AID2546", "about": "(National Center for Advancing Translational Sciences (NCATS), 2010)", "note": "The campaign covered roughly 310,000 compounds. About 11,000 (3.5%) were called active. Inconclusive results (about 8%) are left out. The sample holds actives, similar compounds and a random draw of the others, so the mix is not that of the screen. A number with no mark means an inactive call. Calls follow the shape of the dose curve; as a rule, active = well fitted inhibition curve with a large enough effect; inconclusive = small, poorly fitted or top-dose-only effect, or effect the other way; inactive = flat fitted curve, though single readings scatter. % is scaled to controls: 0 for no effect and ±100 for the full control effect; potency is read from the fitted curve at half-maximal effect."}
{"assay": "VP16 counterscreen qHTS for inhibitors of ROR gamma transcriptional activity;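 also: Gal4-VP16 expression switched on by copper sulfate through the metallothionein promoter; nearly all actives have a fitted effect of over 50% in size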", "settings": "Drosophila S2 Gal4-VP16 UAS-luciferase, luminescence, 20 h; series mostly up to 53.6 µM; activity, negative = inhibition: at the top concentration"}
{"smiles": "CC(C)NC(=O)COCc1cc(-c2ccc3c(c2)OCO3)on1", "activity, negative = inhibition": "15%"}
{"smiles": "CC(C)(C)c1nnc(N/N=C/c2ccc(O)cc2)n(N)c1=O", "Potency": "2.24 µM (active)"}
{"smiles": "CN1CCN(C(=O)CCc2nc(-c3ccc(Cl)cc3)no2)CC1", "activity, negative = inhibition": "20.9%"}
{"smiles": "CCN(CC)S(=O)(=O)c1ccc(-c2cn3ccc(C)cc3n2)cc1", "activity, negative = inhibition": "4.17%"}
{"smiles": "Cc1ccc(-c2nn(-c3ccccc3)cc2/C=N/NC(=O)c2ccc3c(c2)OCO3)cc1", "activity, negative = inhibition": "-6.45%"}
{"smiles": "CCOc1ccc(CC(=O)NC2CCN(Cc3ccccc3)CC2)cc1", "activity, negative = inhibition": "-3.19%"}
{"smiles": "O=S1(=O)N=C(N(CCO)/N=C/c2ccccc2F)c2ccccc21", "activity, negative = inhibition": "7.88%"}
{"smiles": "Cc1cc(C(=O)CSc2nc(N)cc(=O)[nH]2)c(C)n1-c1cccc(F)c1", "Potency": "17.8 µM (active)"}
{"smiles": "CCOC(=O)c1c(NC(=S)NC)sc2c1CCCC2", "Potency": "1.41 µM (active)"}
{"smiles": "Cc1ccc(N(C(=O)c2snc(C(N)=O)c2N)C(C(=O)NCC2CCCO2)c2c[nH]c3ccccc23)cc1", "note": "(stereo unspecified)", "activity, negative = inhibition": "4.57%"}
{"smiles": "CCOc1cc(/C=N/Nc2cc(C)nc3ccc(C)cc23)ccc1O", "activity, negative = inhibition": "3.8%"}
{"smiles": "COc1ccc(CN(C)C(=O)c2cc(-c3ccc(C)cc3C)nc3ccccc23)c(OC)c1OC", "activity, negative = inhibition": "-21.6%"}
{"smiles": "CCCc1cc(=O)oc2cc(OCC(=O)Nc3ccc(CN4CCOCC4)cc3)c(Cl)cc12", "activity, negative = inhibition": "-13%"}
{"smiles": "COc1cc(NC(=O)C2=C(C)OCCS2)c(Cl)cc1C(=O)NCCN1CCN(C)CC1", "activity, negative = inhibition": "-7.6%"}
{"smiles": "Cc1cc(/C=N/NC(=O)CC2(C)OCCO2)c(C)n1-c1ccc(Cl)c(Cl)c1", "Potency": "12.6 µM (active)"}
{"smiles": "COc1ccc(C(=O)c2c(C)c(CCC#N)n3ccccc23)c(OC)c1", "activity, negative = inhibition": "1.13%"}
{"smiles": "CC(CCc1ccc(O)cc1)NCc1ccc(Cl)cc1Cl", "note": "(stereo unspecified)", "activity, negative = inhibition": "-3.64%"}
{"smiles": "O=C(Cc1csc(Nc2nc(=S)[nH]c3ccccc23)n1)NCCCN1CCN(c2cccc(Cl)c2)CC1", "Potency": "7.08 µM (active)"}
{"smiles": "CN(C(=O)c1ccccc1)c1nccnc1C#N", "activity, negative = inhibition": "6.12%"}
{"smiles": "CC(C)CNC(=O)C(=O)NCc1ccccc1", "activity, negative = inhibition": "-16.5%"}
{"smiles": "Brc1ccc2nc(N3CCCC3)sc2c1", "activity, negative = inhibition": "-10.3%"}
{"smiles": "Cc1nc2ccc(C(=O)N(C)CC3CCCN(CCc4ccc(Cl)cc4)C3)cc2[nH]1", "note": "(stereo unspecified)", "activity, negative = inhibition": "-1.01%"}
{"smiles": "COc1ccc(OC)c(CNC(=O)Cn2nc(C)c3c(C)n(-c4ccc(C)cc4)nc3c2=O)c1", "activity, negative = inhibition": "-19.8%"}
{"smiles": "S=C(NN=C1CCN(Cc2ccccc2)CC1)NC1CCCCC1", "activity, negative = inhibition": "-1.84%"}
{"smiles": "CCn1c(=S)[nH]c2sc3c(c2c1=O)CCCCC3", "Potency": "1.12 µM (active)"}
{"smiles": "O=C(CN1C(=O)S/C(=C\\c2ccccc2Cl)C1=O)NC1C=CS(=O)(=O)C1", "note": "(stereo unspecified)", "activity, negative = inhibition": "-15.6%"}
{"smiles": "O=C(NNC(=S)NCc1ccccc1)c1ccc(OC(F)F)cc1", "activity, negative = inhibition": "-14.5%"}
{"smiles": "C[C@H](NC(=O)[C@@H]1Cc2ccccc2CN1C(=O)OC(C)(C)C)C(=O)NC1CCCC1", "activity, negative = inhibition": "-1.53%"}
{"smiles": "O=S(=O)(Nc1ccccc1Cl)c1cccc2nsnc12", "activity, negative = inhibition": "2.44%"}
{"smiles": "O=C(O)c1ccccc1C(=O)NC1=NN(c2ccccc2)CC1", "activity, negative = inhibition": "-3.3%"}
{"smiles": "COc1ccc(C/C(N)=N/OC(=O)c2ccco2)cc1OC", "activity, negative = inhibition": "-10.8%"}
{"smiles": "COc1ccc2nc(C)cc(Nc3cccc(C(=O)O)c3)c2c1", "activity, negative = inhibition": "-0.583%"}
{"smiles": "CCOc1ccc(CCNC(=O)CCc2nnc3ccc(N4CCCC4)nn23)cc1OCC", "activity, negative = inhibition": "-1.18%"}
{"smiles": "Cc1ccc(C(C)C)c(OCCSc2nc3ccccc3n2CC(=O)O)c1", "activity, negative = inhibition": "3.88%"}
{"smiles": "COc1ccc(N(C(=O)c2snc(C(N)=O)c2N)C(C(=O)NC2CCCC2)c2ccco2)cc1OC", "note": "(stereo unspecified)", "activity, negative = inhibition": "18.6%"}
{"smiles": "Cc1ccsc1/C=N/Nc1ccc(Cl)nn1", "activity, negative = inhibition": "1.26%"}
{"smiles": "Cc1ccc(NC(=O)C(C)c2cccc(C(=O)c3ccccc3)c2)cc1", "note": "(stereo unspecified)", "Potency": "7.08 µM (active)"}
{"smiles": "C=C1C(=CC=C2CCC[C@@]3(C)[C@@H]2CC[C@H]3[C@H](C)CCCC(C)C)C[C@@H](O)C[C@@H]1O", "activity, negative = inhibition": "-9.25%"}
{"smiles": "CC(=O)NCC(=O)N1CCCC(C(=O)c2ccc3c4c(cccc24)CC3)C1", "note": "(stereo unspecified)", "activity, negative = inhibition": "2.57%"}
{"smiles": "O=CN1CCN(C(=O)c2ccc3c(c2)OCO3)CC1", "activity, negative = inhibition": "5.96%"}
{"smiles": "C#CCOc1ccc(/C=C2/C(=O)ON=C2C)cc1OCC", "activity, negative = inhibition": "-17.6%"}
{"smiles": "COCc1ccc(C(=O)NC2CC(C)(C)Cc3c2cnn3-c2ccc(C)cc2)o1", "note": "(stereo unspecified)", "activity, negative = inhibition": "-21.6%"}
{"smiles": "O=C(Nc1ccnc(-c2ccncc2)n1)c1cccs1", "activity, negative = inhibition": "-9.29%"}
{"smiles": "O=C(CCCO)N/N=C/c1cc(Br)ccc1O", "Potency": "12.6 µM (active)"}
{"smiles": "Cc1cnc(CNc2nc(-c3cccnc3)nc3ccccc23)cn1", "activity, negative = inhibition": "3.82%"}
{"smiles": "COC(=O)c1c(NC(=O)C2CC(C)=C(C)CC2C(=O)O)sc2c1CCCCC2", "note": "(stereo unspecified)", "activity, negative = inhibition": "-2.79%"}
{"smiles": "COc1ccc(CCNC(=O)NS(=O)(=O)c2ccc(C)cc2)cc1OC", "activity, negative = inhibition": "3.35%"}
{"smiles": "COc1ccc(CNC(=O)C2CCN(S(=O)(=O)c3ccc(SC)cc3)CC2)cc1", "activity, negative = inhibition": "-15.2%"}
{"smiles": "CS(=O)(=O)c1ccc(Cl)c(NC(=O)Nc2ccccc2)c1", "activity, negative = inhibition": "8.24%"}
{"smiles": "COc1ccc(-c2c(C)cc3oc(=O)cc(-c4ccccc4)c3c2C)cc1OC", "activity, negative = inhibition": "2.38%"}
{"smiles": "COc1cccc(NC(=O)[C@H](Cc2c[nH]c3ccccc23)NC(=O)[C@@H]2Cc3ccccc3CN2)c1", "activity, negative = inhibition": "-1.61%"}
{"smiles": "O=C(Nc1ccccc1N1CCCC1)c1ccc2ccccc2c1", "activity, negative = inhibition": "-5.87%"}
{"smiles": "Nc1nonc1-n1nnc(C(=O)N/N=C/C2CCCCC2)c1-c1ccccc1", "activity, negative = inhibition": "-2.79%"}
{"smiles": "O=C(/C=C/c1ccc(Cl)c([N+](=O)[O-])c1)c1cccnc1", "activity, negative = inhibition": "3.34%"}
{"smiles": "Cc1nc2ccc(C(=O)N/N=C/c3ccc(O)cc3)cc2[nH]1", "activity, negative = inhibition": "1.9%"}
{"smiles": "CC(C)c1ccc2c([Si](C)(C)C)c3c(nc2c1)-c1cccc(=O)n1C3", "activity, negative = inhibition": "4.7%"}
{"smiles": "Cc1nc2c(c(=O)n1Cc1ccco1)c1nc3ccccc3nc1n2Cc1ccccc1", "activity, negative = inhibition": "-20.3%"}
{"smiles": "COc1ccc(N(C(=O)c2snc(C(N)=O)c2N)C(C(=O)NC2CCCC2)c2ccc(C)o2)c(OC)c1", "note": "(stereo unspecified)", "activity, negative = inhibition": "5.86%"}
{"smiles": "Cc1ccc(-n2[nH]c(C)c(/C=N/NC(=O)c3cccc([N+](=O)[O-])c3)c2=O)cc1C", "Potency": "0.891 µM (active)"}
{"smiles": "CCOC(=O)C1(Cc2ccccc2C)CCCN(C(=O)CN2C(=O)CSC2=O)C1", "note": "(stereo unspecified)", "activity, negative = inhibition": "-7.58%"}
{"smiles": "COc1ccc(/C=N/NC(=O)c2cccc(C(F)(F)F)c2)cc1", "activity, negative = inhibition": "6.66% [at 10 µM]"}
{"smiles": "CCn1c(C(C)NC(=O)c2ccc(C)cc2)n[nH]c1=S", "note": "(stereo unspecified)", "activity, negative = inhibition": "0.348%"}
{"smiles": "O=C(Cc1ccccc1)NCc1ccc(F)cc1", "activity, negative = inhibition": "2.04%"}
{"smiles": "Cc1ccc2nc(N3C(=O)C(O)=C(C(=O)c4ccco4)C3c3cccc(O)c3)sc2c1", "note": "(stereo unspecified)", "activity, negative = inhibition": "-7.39%"}
{"smiles": "COCCCNC(=S)NC(=O)c1ccc([N+](=O)[O-])cc1", "Potency": "17.8 µM (active)"}
{"smiles": "COc1cc(/C=N/NC(=O)c2ccccc2)ccc1OS(=O)(=O)c1ccccc1", "activity, negative = inhibition": "-8.47%"}
